Values joined by “and” are separate entries in the source; they are usually repeats but may differ in a detail not shown here. Identical values can stand only once. Out of some 5,500 compounds screened, about 2,000 (36%) were called active. About 18% were inconclusive and are not listed. Rule as the data show it: active = normalized growth mostly below about 0.91 (no sharp cut-off); inconclusive = no clear call, values can overlap the other calls; inactive = mostly above about 0.92. The list shows a part of the results.
Test: chemical genetic growth profiling, strain panel (AID 1159580);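 also: tested at 20 µM; growth read once vehicle control cultures reached saturation at 30 °C; 1 = growth at the plate median or of vehicle wells; lower values mean less growth of the strain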
Details: S. cerevisiae deletion strains, growth OD

Measured: normalized growth

CCCN1C[C@H](CSC)C[C@@H]2c3cccc4[nH]cc(c34)C[C@H]21
inactive: locus YAL013W, strain DEP1, hits give low values 0.997 | locus YAL021C, strain ccr4, hits give low values 0.978 | locus YAL026C, strain drs2, hits give low values 1.02 | locus YAL030W, strain snc1, hits give low values 1.02 | locus YBL061C, strain skt5, hits give low values 1.01 | locus YBR009C, strain hhf1, hits give low values 1.02 | locus YBR021W, strain FUR4, hits give low values 0.965 | locus YBR023C, strain chs3, hits give low values 0.998 | locus YBR171W, strain sec66, hits give low values 1.02 | locus YBR229C, strain ROT2, hits give low values 1 | locus YBR231C, strain swc5, hits give low values 1.01 | locus YBR279W, strain paf1, hits give low values 0.996 | locus YCL011C, strain gbp2, hits give low values 1.02 | locus YCL016C, strain dcc1, hits give low values 1.01 | locus YCL029C, strain bik1, hits give low values 1.02 | locus YCL069W, strain vba3, hits give low values 1.01 | locus YCR088W, strain abp1, hits give low values 1.01 | locus YDL005C, strain med2, hits give low values 0.994 | locus YDL035C, strain GPR1, hits give low values 0.992 | locus YDL040C, strain nat1, hits give low values 0.996 | locus YDL074C, strain BRE1, hits give low values 0.975 | locus YDL101C, strain DUN1, hits give low values 0.992 | locus YDL134C, strain PPH21, hits give low values 1.01 | locus YDL185W, strain tfp1, hits give low values 1.02 | locus YDL192W, strain arf1, hits give low values 1.02 | locus YDR001C, strain nth1, hits give low values 1.01 | locus YDR069C, strain doa4, hits give low values 0.994 | locus YDR101C, strain arx1, hits give low values 1 | locus YDR137W, strain rgp1, hits give low values 1.1 | locus YDR150W, strain NUM1, hits give low values 0.989 | locus YDR159W, strain sac3, hits give low values 0.989 | locus YDR162C, strain NBP2, hits give low values 0.97 | locus YDR195W, strain ref2 1.03 | locus YDR297W, strain sur2, hits give low values 1.01 | locus YDR318W, strain mcm21, hits give low values 1.03 | locus YDR334W, strain swr1, hits give low values 1.02 | locus YDR335W, strain msn5, hits give low values 1.02 | locus YDR388W, hits give low values 1.02 | locus YDR392W, strain spt3, hits give low values 1.02 | locus YDR502C, strain sam2, hits give low values 1.01 | locus YEL003W, strain gim4, hits give low values 1.01 | locus YEL037C, strain rad23, hits give low values 1.01 | locus YEL061C, strain CIN8 (second series), hits give low values 1.02 | locus YEL061C, strain CIN8, hits give low values 0.999 | locus YER015W, strain faa2, hits give low values 1.01 | locus YER016W, strain bim1, hits give low values 1.02 | locus YER110C, hits give low values 1.02 | locus YER111C, strain swi4, hits give low values 1.01 | locus YER155C, strain BEM2 (second series), hits give low values 0.999 | locus YER155C, strain BEM2, hits give low values 1 | locus YER167W, strain BCK2, hits give low values 1 | locus YFR010W, strain ubp6, hits give low values 0.987 | locus YGL078C, strain dbp3, hits give low values 1.01 | locus YGL086W, strain mad1, hits give low values 1.02 | locus YGL167C, strain pmr1, hits give low values 1.02 | locus YGL173C, strain kem1, hits give low values 1 | locus YGL227W, strain vid30, hits give low values 1.01 | locus YGL240W, strain doc1, hits give low values 0.991 | locus YGL248W, strain PDE1, hits give low values 0.998 | locus YGL253W, strain hxk2, hits give low values 1.01 | locus YGR078C, strain PAC10, hits give low values 0.988 | locus YGR135W, strain pre9, hits give low values 0.985 | locus YGR229C, strain SMI1, hits give low values 0.984 | locus YGR252W, strain gcn5, hits give low values 1.06 | locus YHR013C, strain ard1, hits give low values 1 | locus YHR027C, strain rpn1, hits give low values 1.02 | locus YHR030C, strain SLT2, hits give low values 1.01 and 1.02 | locus YHR079C, strain IRE1 (second series), hits give low values 1.01 | locus YHR079C, strain IRE1, hits give low values 1.04 | locus YHR094C, strain hxt1, hits give low values 1.02 | locus YHR129C, strain ARP1, hits give low values 1 | locus YHR142W, strain chs7, hits give low values 1.02 | locus YHR200W, strain rpn10, hits give low values 1.01 | locus YIL066C, strain RNR3, hits give low values 1.01 | locus YIL073C, strain SPO22, hits give low values 1.08 | locus YIL125W, strain kgd1, hits give low values 1 | locus YIR030C, strain dcg1, hits give low values 1.01 | locus YJL092W, strain hpr5, hits give low values 1.01 | locus YJL095W, strain BCK1 (second series), hits give low values 1.01 | locus YJL095W, strain BCK1, hits give low values 0.975 and 1.04 | locus YJL115W, strain asf1, hits give low values 1.02 | locus YJL129C, strain trk1, hits give low values 1.03 | locus YJL134W, strain LCB3, hits give low values 0.993 | locus YJL154C, strain vps35, hits give low values 1.01 | locus YJL164C, strain tpk1, hits give low values 1.01 | locus YJL166W, strain qcr8, hits give low values 1.01 | locus YJL168C, strain set2, hits give low values 1.03 | locus YJL187C, strain SWE1 (second series), hits give low values 1 | locus YJR043C, strain POL32, hits give low values 1 | locus YJR066W, strain TOR1, hits give low values 0.985 | locus YJR075W, strain HOC1, hits give low values 0.98
